This passage reports growth results from PubChem BioAssay (NCI).

Test systems include DU-145 prostate; K-562 leukemia; MALME-3M melanoma; MDA-MB-231 breast; RXF 393 renal; SF-268 CNS; SF-295 CNS; SF-539 CNS; UACC-257 melanoma; M14 melanoma; HCT-15 colon; HT29 colon; SNB-75 CNS; SNB-19 CNS; U251 CNS; PC-3 prostate; SK-MEL-5 melanoma; UACC-62 melanoma; LOX IMVI melanoma; SK-MEL-28 melanoma.
Test in all cases: NCI-60 one-dose screen, 48 h (100 = growth as untreated, 0 = no growth, -100 = all killed)
Details in all cases: 10 µM unless noted

Structures are written as SMILES. About 83,000 compounds went through this panel and 20% of them were active in at least one assay; those are over-represented in the sample as a whole.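 Activity criterion: percent growth below 10, measured after cells in 96-well plates were exposed to a single compound concentration for 48 hours.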 Unmarked numbers belong to inactive results. The source made the active and inactive calls.

As to `Cc1nn(-c2ccccc2)c2nc(C)n(C(=O)N/N=C/c3ccccc3)c(=O)c12`, the growth in the test with DU-145 prostate was 114%; in the test on K-562 leukemia it was 95.6%; in the test with MALME-3M melanoma, 91.5%; in the test with MDA-MB-231 breast, 91.8%; in the test on RXF 393 renal, 111%; in the test on SF-268 CNS it was 104%. Further, the growth in the test with SF-295 CNS was 94.9%; in the test with SF-539 CNS it was 93.8%; in the test on UACC-257 melanoma, 106%; with M14 melanoma, 98.5%; with HCT-15 colon, 107%; in the test with HT29 colon it was 106%. For the same compound, the growth with SNB-75 CNS is 62.3%; in the test on SNB-19 CNS it was 87%; with U251 CNS it was 95.5%; with PC-3 prostate it was 92.7%; with SK-MEL-5 melanoma it was 103%; with UACC-62 melanoma, 92.6%. Also, the growth with LOX IMVI melanoma was 96.8%; with SK-MEL-28 melanoma, 105%.
Regarding `O=C(N/N=C/c1ccc(Br)o1)c1[nH]c2ccc(Br)cc2c1-c1ccccc1`, the growth is -44.6% (active) in the test with DU-145 prostate; 7.92% (active) in the test on K-562 leukemia; 0.448% (active) in the test on MALME-3M melanoma; -73.4% (active) in the test with MDA-MB-231 breast; -43.2% (active) with RXF 393 renal; -12.2% (active) in the test on SF-268 CNS. Also, the growth with SF-295 CNS was -25.8% (active); in the test with SF-539 CNS, -99.5% (active); with UACC-257 melanoma it was 26.2%; in the test with M14 melanoma, 6.88% (active); with HCT-15 colon, -6.94% (active); in the test with HT29 colon, -46.2% (active). The growth is -18.3% (active) in the test with SNB-75 CNS; 0.0073% (active) with SNB-19 CNS; -75.3% (active) with U251 CNS; 7.74% (active) in the test with PC-3 prostate; -78.5% (active) with SK-MEL-5 melanoma; 5.43% (active) in the test on UACC-62 melanoma. For the same compound, the growth in the test on LOX IMVI melanoma was -62.8% (active); with SK-MEL-28 melanoma, -20.9% (active).
For `O=C(Cn1c(/C=C/c2ccc([N+](=O)[O-])cc2)nc2ccccc2c1=O)Nc1ccccc1`, the growth is 78.6% with DU-145 prostate; 79.6% in the test on K-562 leukemia; 85% in the test on MALME-3M melanoma; 46.7% in the test on MDA-MB-231 breast; 27.4% in the test on RXF 393 renal; 58.9% with SF-268 CNS. The growth in the test on SF-295 CNS was 72.2%; in the test with SF-539 CNS, 21.1%; in the test with UACC-257 melanoma, 101%; in the test with M14 melanoma it was 81.2%; with HCT-15 colon, 85.8%; in the test on HT29 colon it was 45.8%. The growth in the test on SNB-75 CNS was 38.5%; in the test on SNB-19 CNS it was 37.2%; with U251 CNS, 69.4%; with PC-3 prostate, 85.1%; in the test with SK-MEL-5 melanoma, 82.6%; in the test on UACC-62 melanoma, 69.6%. The growth in the test on LOX IMVI melanoma is 58.4%; in the test with SK-MEL-28 melanoma it was 76.1%.
